# In the library only some 3.1% were active in any assay of this set; here they are far more common.
# Rtt109 HAT inh = inhibitors of C. albicans Rtt109/Vps75 HAT, primary screen, biochemical, ThioGlo CoA-SH fluorescence, plate reader | inhibition, % at 34.9 µM | AID 540336, 2011 | purified Rtt109/Vps75, 4 h | Histone acetyltransferase RTT109 (Candida albicans (strain SC5314 / ATCC MYA-2876)), … | 0.16% of 330,000 active;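 active = inhibition of at least 50% in every replicate; inconclusive = best replicate reaches 50% inhibition but some replicates fall short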
# Target sequence (Q5AAJ8 whole entry, looked up): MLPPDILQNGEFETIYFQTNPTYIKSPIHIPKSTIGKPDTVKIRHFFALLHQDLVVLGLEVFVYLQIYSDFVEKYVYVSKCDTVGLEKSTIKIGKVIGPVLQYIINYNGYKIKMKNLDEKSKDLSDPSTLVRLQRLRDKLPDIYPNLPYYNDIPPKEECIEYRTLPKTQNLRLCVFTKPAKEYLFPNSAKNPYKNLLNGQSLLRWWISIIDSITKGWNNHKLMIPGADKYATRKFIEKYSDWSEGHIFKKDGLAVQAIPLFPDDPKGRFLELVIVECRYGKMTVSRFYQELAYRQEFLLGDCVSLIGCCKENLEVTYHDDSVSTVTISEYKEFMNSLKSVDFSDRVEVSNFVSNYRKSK
# Wnt bcat act = Wnt/beta-catenin pathway activators, primary screen, cell-based, plate reader, single point. Wnt/beta-catenin reporter cell assay, activator. activation, % at 9.35 µM. 1.2% of 300,000 active. AID 743398, 2014; in the data active = activation above about 30%, passing the limit was not always enough; inconclusive = no clear call, values can overlap the other calls
# esBAF inh = Bmi1 luciferase reporter increase in mESCs, primary screen, esBAF inhibitor project, mouse ES cells, Bmi1 luciferase knock-in, single point | reporter increase, % at 12.5 µM | 24 h; 100% = twice the neutral-well signal | 2% of 350,000 active; in the data active = activation above about 40%; inconclusive = no clear call, values can overlap the other calls;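 also: a rise in the Bmi1 reporter signal indicates esBAF inhibition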
# MITF act = activators of MITF-driven TRPM1 promoter reporter, primary screen, cell-based, SK-MEL-5, luciferase, single point. SK-MEL-5 TRPM1-promoter luciferase, 24 h; % of positive control, neutral wells = 0. activation, % at 12.5 µM. 0.75% of 300,000 active. AID 588334, 2011;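 active = mean activation of at least 80% with every replicate also reaching 80%; inconclusive = mean reaches 80% but some replicate falls short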
# Statin myotox sup = suppressors of statin myotoxicity in C2C12 myotubes, primary screen, cell-based, single point, plate reader; C2C12 myotubes + simvastatin, ATP luminescence, 48 h; scaled: DMSO 0, geranylgeraniol control 100; rescue of ATP level, % at 7.49 µM; 0.78% of 330,000 active; AID 602340, 2012;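 active = mean ATP rescue above about 67%, or every replicate alone reaching that limit, limit read from the data, passing the limit was not always enough; inconclusive = no clear call, values can overlap the other calls; inactive = mean under the limit and some replicate under it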;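 also: myotubes were challenged with 10 µM simvastatin during compound exposure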
# Numbers stand for hits; 0 = inactive; ? = inconclusive; - = no result given.
SMILES,Rtt109 HAT inh,Wnt bcat act,esBAF inh,MITF act,Statin myotox sup
COc1cc(OC)cc(-c2nc(N)n[nH]2)c1,0,0,0,-,105.6
c1ccc(CCNc2ccccn2)nc1,0,0,-,0,-
Cc1cc(NC(=O)CCC2CCCCC2)no1,0,-,0,-,-
CCOC(=O)C1=C(C)NC(=O)NC1c1ccc(OC)c(CN2CCOCC2)c1 (stereo not given),0,0,0,0,79
O=C(Nc1cnn(Cc2ccccc2)c1)c1cc2nc(-c3ccco3)cc(C(F)(F)F)n2n1,0,0,0,0,125
Cc1ccc(-c2cc(-c3ccccc3)no2)c(O)c1,0,-,-,0,-
C[C@H]1CN([C@@H](C)CO)C(=O)c2cc(NS(=O)(=O)c3cn(C)cn3)ccc2O[C@@H]1CN(C)Cc1ccncc1,-,-,0,-,0
N/C(=N\c1nc2ccccc2o1)NC(=O)c1ccc(F)cc1,0,0,0,0,83
Cn1c(CSc2ncn[nH]2)nc2ccccc21,0,-,0,0,98.1
CC1Sc2ccc(C(=O)OCc3ccccc3Cl)cc2NC1=O (stereo not given),0,?,-,186,0
CCCCN(CCCC)c1nc(OC)nc(-n2nnc(C(C)=O)c2C)n1,0,-,0,0,0
CC(=O)Nc1ccc2c(c1)Cc1ccc(Cl)cc1-2,0,0,46,0,0
CC(=O)c1cc2c(cc1NC(=O)c1ccc(-n3nc(C)cc3C)cc1)OCO2,0,0,0,0,0
COc1ccccc1C(=O)Nc1ccc2c(c1)C(=O)N(C)C[C@@H](OC)[C@@H](C)CN[C@@H](C)CO2,-,-,0,-,0
C[C@H](CO)N1C[C@H](C)[C@@H](CN(C)C(=O)CCCN(C)C)OCCCC[C@H](C)Oc2ccc(NS(C)(=O)=O)cc2C1=O,-,-,0,-,0
C[C@H]1CCCCO[C@H](CN(C)C)[C@@H](C)CN([C@@H](C)CO)C(=O)c2cc(NC(=O)c3ccncc3)ccc2O1,-,-,0,-,0
C[C@@H]1CN([C@@H](C)CO)C(=O)c2cc(NC(=O)Nc3cccc4ccccc34)ccc2O[C@@H](C)CCCCO[C@@H]1CN(C)C(=O)C1CCCCC1,-,-,0,-,-
COc1ccccc1NC(=O)N1CC[C@@H]2[C@H]1c1cc(C#Cc3ccc(F)cc3)ccc1N(C)[C@@H]2CO,-,-,0,-,0
O=C(c1ccc(COc2ccccc2[N+](=O)[O-])o1)N1CCCCCC1,0,0,55,0,0
O=S1(=O)Nc2c(ccc3cccnc23)-c2ccccc21,0,-,0,0,109
COCC(=O)N1C[C@@H](C)[C@H](OC)CN(C)C(=O)c2ccc(NC(=O)c3ccc(OC)cc3)cc2OC[C@H]1C,-,-,0,-,0
N#CCc1ccc(NC(=O)Nc2cccc(Cl)c2)cc1,0,-,0,83,0
CCCOC1CCCN(C(=O)c2ccc3oc(C(C)C)nc3c2)C1 (stereo not given),0,0,44,0,0
CC(C)(C)n1ncc2c(=O)n(CC(=O)c3ccccc3)cnc21,0,-,0,96.4,0
O=C(Nc1ccc(NC(=O)c2ccco2)nc1)c1ccccn1,0,0,0,0,112.9
SMILES,Rtt109 HAT inh,Wnt bcat act,esBAF inh,MITF act,Statin myotox sup
CC(=O)Nc1cccc(NC(=O)c2ccc(C(=O)Nc3cccc(NC(C)=O)c3)nc2)c1,-,0,-,0,-
Cc1ccccc1OCC(=O)Nc1cccc(N(C)S(C)(=O)=O)c1,0,0,0,0,0
O=C(COc1ccc(F)cc1Br)N1CCc2ccccc21,0,72,0,0,0
O=C(c1cc(COc2c(F)cccc2F)on1)N1CCC(c2ccccc2Cl)C1 (stereo not given),0,0,45.0,0,0
C[C@H](CO)N1C[C@H](C)[C@H](CN(C)S(=O)(=O)c2cccs2)OCCCC[C@H](C)Oc2ccc(NS(=O)(=O)c3cn(C)cn3)cc2C1=O,-,-,0,-,-
CC(C)Sc1nnc(NC(=O)c2ccc3c(c2)OCO3)s1,0,0,0,87.8,0
Cc1cccc(CSc2cn(CC(=O)N3CCOCC3)c3ccccc23)c1,0,0,83.6,0,0
O=C(C[C@@H]1C=C[C@H](NC(=O)Nc2ccc(F)cc2)[C@H](CO)O1)NCCN1CCCC1,-,-,0,-,0
Cc1ccc(NC(=O)Cn2nnc3ccccc32)cc1,0,0,-,0,-
COc1ccc(NC(C)=O)cc1NC(=O)CSc1nnc(C2CCCCC2)n1N,0,0,0,0,0
CC(C)NC(=O)NCC[C@@H]1CC[C@@H](NC(=O)CCN2CCCCC2)[C@H](CO)O1,-,-,0,-,0
CCCCOc1ccc(C(=O)Oc2cc(C)[nH]c(=O)c2[N+](=O)[O-])cc1,0,0,0,0,0
CCOc1ccc(-c2cc(C(=O)NC3CCCCC3)[nH]n2)c(C)c1,-,0,57,-,0
O=[N+]([O-])c1ccc(C=NNc2ccccc2)cc1,0,0,44.2,0,0
Nc1nc(N)c2sc3nc4c(cc3c2n1)CCC4,0,-,48.3,0,0
O=C(Nc1ccccc1F)Nc1ccc([N+](=O)[O-])cc1Cl,0,43,-,0,-
Cc1cc(C)n2nc(SCC3COc4ccccc4O3)nc2n1 (stereo not given),0,0,63,-,0
O=C(Nc1ccccc1)C(=O)Nc1ccc2c(c1)N(C(=O)C1CC1)CCC2,0,41.8,-,92.2,-
CC(C)CC1(C)NC(=O)NC1=O (stereo not given),0,0,0,0,116.7
C[C@@H]1CN([C@@H](C)CO)S(=O)(=O)c2ccc(C#CCN(C)C)cc2O[C@H]1CN(C)Cc1cccnc1,-,-,0,-,0
COc1ccccc1OCc1cc(C(=O)N2CCN(C)C(c3ccccc3)C2)no1 (stereo not given),0,41.5,-,0,-
CO[C@H]1CN(C)C(=O)c2cc(NC(=O)C3CC3)ccc2OC[C@@H](C)N(CCc2ccccc2)C[C@@H]1C,-,-,0,-,0
Nn1c(SCc2ccccc2F)nnc1-c1cccnc1,-,51.8,-,-,-
C[C@H]1CN([C@@H](C)CO)C(=O)c2cc(-c3ccc(F)cc3)cnc2O[C@@H]1CN(C)C(=O)c1ccncc1,-,-,-,-,0
O=C(Nc1ccc(NC(=O)C2CCCCC2)cn1)c1ccco1,0,-,0,0,0
SMILES,Rtt109 HAT inh,Wnt bcat act,esBAF inh,MITF act,Statin myotox sup
CCCCCCN1Cc2ccccc2C1,0,0,0,0,106
COCc1cc(=O)[nH]c2cc(NC(=O)C3CC3)c(C)cc12,0,50.0,-,0,-
COc1ccc(CN(C)C[C@H]2Oc3ccc(NC(=O)C4CC4)cc3CC(=O)N([C@H](C)CO)C[C@H]2C)cc1,-,-,0,-,0
Fc1ccc(-n2nnc(-c3ccccc3)n2)cc1,0,0,0,0,0
CCOc1ccc(NC(=O)c2cc3ccccc3cc2O)cc1,0,0,0,0,0
COc1ccc(-c2nc3c4ccccc4[nH]c(=O)n3n2)cc1,0,59.3,45.7,-,0
CCCc1nc2ccc(C)cn2c1Cc1ccc(C)cc1,-,0,0,-,0
CCNC(=O)C[C@@H]1CC[C@@H]2[C@H](COc3ccc(NC(=O)c4cccs4)cc3C(=O)N2C)O1,-,-,0,-,0
CC(C)(C)C(=O)COC(=O)c1cccc(NC(=O)c2ccco2)c1,0,0,0,0,0
COc1ccc(-c2nnc(SCC(C)C)o2)cc1,0,42,-,0,-
